Active and inactive are the calls of the source. The calls were made as follows: active = hit-call score of the fitted dose curve at least 0.9, where 1 is the maximum; inactive = score below 0.9.

Assay [1] is described as follows: ATG_CRE_CIS: Attagene CIS-FACTORIAL HepG2 Assay for human cAMP Responsive Element (CRE) binding protein 3 (AID 2282926). The note with it: HepG2 CRE cis-reporter, Attagene multiplexed mRNA; actives raise or lower the signal. An outline of the steps: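 Induced reporter mRNA from a CRE cis element, measured in HepG2 among many multiplexed units at 24 h. Detection used RT-PCR plus capillary electrophoresis of fluorescent fragments; DMSO served as negative control.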

Assay [2] addresses CCAAT/enhancer-binding protein beta (Homo sapiens) (UniProt P17676). Put plainly: ATG_C_EBP_CIS: Attagene CIS-FACTORIAL HepG2 Assay for human CCAAT/Enhancer Binding Protein (C/EBP) beta (AID 2282927). The note with it: HepG2 Attagene cis-factorial transcription factor reporter; actives raise or lower the signal. An outline of the steps:
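Chemical-treated HepG2 cells (24 h) bearing cis-regulated reporter constructs were processed for total RNA, then reverse transcription, PCR amplification, fluorescent primer extension and fragment analysis; gain- and loss-of-signal were fitted against DMSO.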

Assay [3] is described as follows: ATG_CMV_CIS: Attagene CIS-FACTORIAL HepG2 Assay for human CMV (Internal Marker) (AID 2282928).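 Also: endpoint acts as a background internal control marker rather than a target.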 The note with it: HepG2 CMV promoter reporter, transcription factor profiling; actives raise or lower the signal. An outline of the steps: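 24 h chemical treatment, HepG2 with transient multi-reporter transfection; RNA → oligo(dT) RT → PCR → 6-FAM extension → HpaI digest → CE fluorescence. Bidirectional fit, DMSO negative control.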

Assay [4] can be described thus: ATG_DR4_LXR_CIS: Attagene CIS-FACTORIAL HepG2 Assay for human Liver X Receptor (LXR), DR4 submotif (AID 2282929). The note with it: HepG2 Attagene DR4 cis-reporter, mRNA transcription; actives raise or lower the signal. Summed up: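 Readout: reporter transcript fluorescence after RT-PCR and capillary electrophoresis, fitted bidirectionally against DMSO controls. Human HepG2 liver cells carried transiently transfected multiplexed reporter constructs; endogenous transcription factor activity measured 24 h post-dosing.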

Assay [5] addresses Aryl hydrocarbon receptor (Homo sapiens) (UniProt P35869). The assay can be described thus: ATG_Ahr_CIS: Attagene CIS-FACTORIAL HepG2 Assay for human Aryl Hydrocarbon Receptor (Ahr) (AID 2282930). As to conditions: HepG2 AhR cis-factorial reporter transcription; actives raise or lower the signal. An outline of the steps:
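Following 24 h of chemical dosing, transfected HepG2 liver cells with cis-driven reporter units were lysed for RNA; reporter mRNA was quantified via RT-PCR and capillary electrophoresis, and responses fitted bidirectionally from DMSO.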

A short description of assay [6]: ATG_AP_2_CIS: Attagene CIS-FACTORIAL HepG2 Assay for human Activator Protein 2 (AP-2) (AID 2282932). As to conditions: HepG2 AP-2 cis-reporter, Attagene transcription factor profiling; actives raise or lower the signal. Summed up: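 Assay in transfected HepG2 with promoter-regulated reporters, 24 h incubation after dosing. Signal is reporter mRNA fluorescence (RT-PCR, capillary electrophoresis), analysed for both increases and decreases relative to DMSO controls.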

Assay [7] can be described thus: ATG_BRE_CIS: Attagene CIS-FACTORIAL HepG2 Assay for human Bone Morphogenetic Protein (BMP) Response Element (BRE) (AID 2282933). As to conditions: HepG2 BMP response element reporter, Attagene transcription factor profiling; actives raise or lower the signal. Summed up: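 A HepG2 multiplex reporter system measured inducible reporter mRNA 24 h post-dosing. Detection: RT-PCR, 6-FAM primer extension, HpaI digestion, capillary electrophoresis. Activity fitted bidirectionally relative to DMSO.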

In assay [8] the target is Transcription factor E2F1 (Homo sapiens) (UniProt Q01094). Put plainly: ATG_E2F_CIS: Attagene CIS-FACTORIAL HepG2 Assay for human E2F Transcription Factor 1 (AID 2282935). As to conditions: HepG2 Attagene cis-reporter, E2F reporter RNA transcripts; actives raise or lower the signal. An outline of the steps: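 In this cis-factorial format, endogenous factor activity drives transfected reporters in HepG2; transcripts collected at 24 h are quantified by fluorescence after RT-PCR and capillary separation.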

Assay [9] in a line: ATG_AP_1_CIS: Attagene CIS-FACTORIAL HepG2 Assay for human Activator Protein 1 (AP-1) (AID 2282931). The note with it: HepG2 Attagene cis-factorial AP-1 reporter mRNA; actives raise or lower the signal. An outline of the steps: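 Reporter transcripts were measured 24 h after dosing by RT-PCR and capillary electrophoresis of fluorescent fragments. Cells: HepG2 carrying transfected cis-regulated reporter constructs reading endogenous factor activity. Gain or loss fitted against DMSO.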

The target in assay [10] is Retinoic acid receptor alpha (Homo sapiens) (UniProt P10276). Put plainly: ATG_DR5_RAR_CIS: Attagene CIS-FACTORIAL HepG2 Assay for human Retinoic Acid Receptor Alpha (RARE), DR5 submotif (AID 2282934). The note with it: HepG2 Attagene cis-factorial RARE DR5 reporter, mRNA; actives raise or lower the signal. An outline of the steps: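 Transfected HepG2 reporter cells are exposed to chemicals for 24 h. Then RNA is extracted and the DR5 element reporter transcript is measured by RT-PCR and capillary electrophoresis, with bidirectional curve fitting relative to DMSO.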
Retinoic acid receptor alpha (Homo sapiens), sequence (P10276 whole entry, looked up): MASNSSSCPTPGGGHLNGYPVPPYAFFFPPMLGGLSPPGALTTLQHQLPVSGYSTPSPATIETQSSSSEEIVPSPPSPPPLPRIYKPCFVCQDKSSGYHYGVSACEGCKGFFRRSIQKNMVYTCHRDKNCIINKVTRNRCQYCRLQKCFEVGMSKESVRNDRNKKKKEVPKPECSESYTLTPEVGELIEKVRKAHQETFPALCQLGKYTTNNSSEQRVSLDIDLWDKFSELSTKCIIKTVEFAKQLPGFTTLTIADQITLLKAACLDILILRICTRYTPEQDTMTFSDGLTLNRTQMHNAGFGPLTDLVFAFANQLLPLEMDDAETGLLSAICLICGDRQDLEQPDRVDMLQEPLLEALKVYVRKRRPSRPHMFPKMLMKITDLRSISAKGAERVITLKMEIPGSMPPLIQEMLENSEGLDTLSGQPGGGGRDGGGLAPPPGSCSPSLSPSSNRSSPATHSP

Aryl hydrocarbon receptor (Homo sapiens), sequence (P35869 whole entry, looked up): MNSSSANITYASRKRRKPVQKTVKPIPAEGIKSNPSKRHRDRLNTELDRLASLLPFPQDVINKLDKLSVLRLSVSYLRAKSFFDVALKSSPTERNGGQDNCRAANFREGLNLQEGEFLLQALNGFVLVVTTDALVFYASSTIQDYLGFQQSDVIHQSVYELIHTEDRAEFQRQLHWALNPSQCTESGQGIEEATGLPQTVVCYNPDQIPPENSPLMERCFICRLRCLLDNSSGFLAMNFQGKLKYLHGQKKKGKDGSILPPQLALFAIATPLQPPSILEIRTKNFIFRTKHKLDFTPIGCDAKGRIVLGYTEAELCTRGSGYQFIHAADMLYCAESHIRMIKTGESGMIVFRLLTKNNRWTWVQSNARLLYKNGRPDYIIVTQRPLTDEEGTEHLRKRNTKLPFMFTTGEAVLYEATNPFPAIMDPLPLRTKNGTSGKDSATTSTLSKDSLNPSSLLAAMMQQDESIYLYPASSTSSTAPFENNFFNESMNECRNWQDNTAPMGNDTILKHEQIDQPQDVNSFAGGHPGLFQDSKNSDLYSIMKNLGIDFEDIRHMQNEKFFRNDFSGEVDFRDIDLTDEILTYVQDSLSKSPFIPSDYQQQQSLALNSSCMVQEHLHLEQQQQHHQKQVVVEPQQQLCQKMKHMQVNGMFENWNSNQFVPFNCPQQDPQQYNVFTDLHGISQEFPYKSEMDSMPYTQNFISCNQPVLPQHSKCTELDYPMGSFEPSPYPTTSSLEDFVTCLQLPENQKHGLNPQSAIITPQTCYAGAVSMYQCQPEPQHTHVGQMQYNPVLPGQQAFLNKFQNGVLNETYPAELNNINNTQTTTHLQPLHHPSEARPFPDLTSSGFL
CCAAT/enhancer-binding protein beta (Homo sapiens), sequence (P17676 whole entry, looked up, the tested form may be a part): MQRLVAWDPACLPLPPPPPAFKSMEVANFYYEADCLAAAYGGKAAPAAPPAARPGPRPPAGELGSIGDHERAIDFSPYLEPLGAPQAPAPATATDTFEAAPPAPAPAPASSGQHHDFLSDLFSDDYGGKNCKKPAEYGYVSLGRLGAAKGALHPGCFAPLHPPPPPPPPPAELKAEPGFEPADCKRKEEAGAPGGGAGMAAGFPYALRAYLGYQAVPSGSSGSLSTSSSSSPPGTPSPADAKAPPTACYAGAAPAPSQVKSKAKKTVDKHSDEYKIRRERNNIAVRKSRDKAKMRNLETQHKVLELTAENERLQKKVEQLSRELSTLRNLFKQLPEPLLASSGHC
Transcription factor E2F1 (Homo sapiens), sequence (Q01094 whole entry, looked up): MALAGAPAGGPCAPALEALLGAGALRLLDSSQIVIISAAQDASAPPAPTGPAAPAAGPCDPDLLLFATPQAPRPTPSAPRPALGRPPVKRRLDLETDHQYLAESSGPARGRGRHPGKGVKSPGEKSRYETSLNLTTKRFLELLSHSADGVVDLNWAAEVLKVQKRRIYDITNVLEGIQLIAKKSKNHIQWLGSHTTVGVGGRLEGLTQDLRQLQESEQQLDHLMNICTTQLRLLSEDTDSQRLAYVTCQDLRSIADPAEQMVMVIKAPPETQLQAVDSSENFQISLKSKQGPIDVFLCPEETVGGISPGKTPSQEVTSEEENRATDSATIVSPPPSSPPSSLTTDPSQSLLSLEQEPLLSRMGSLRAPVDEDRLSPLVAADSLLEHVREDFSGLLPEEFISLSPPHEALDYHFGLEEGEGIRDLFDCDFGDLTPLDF

Regarding `C[C@H]1C[C@H]2[C@@H]3CCC4=CC(=O)C=C[C@]4(C)[C@@]3(F)[C@@H](O)C[C@]2(C)[C@@]1(O)C(=O)COP(=O)(O)O`, the call in assay [1], in assay [2], in [3], in assay [4], in assay [5] and in assay [6] was inactive. Moreover, the result in [7] and in assay [8] was inactive.

With `O=C(O)CCCCCCCCCCC(=O)O`, the molecule was classed as inactive in [1], in assay [2], in assay [3], in [4], in assay [5] and in assay [6]. Also, the molecule was called inactive in assay [7] and in assay [8].

For the molecule `CCOC(=O)c1ccccc1OC`, the result in assay [1], in assay [2], in assay [3], in [5], in assay [9] and in [6] was inactive. The outcome in assay [7], in assay [10] and in [8] was inactive.

Turning to `CCCCCCCCC=O`, the molecule was classed as inactive in [1], in [2], in assay [3], in assay [4], in assay [9] and in assay [6]. The molecule was classed as inactive in assay [7] and in assay [8].

On to `CC(C#N)(CCC(=O)O)N=NC(C)(C#N)CCC(=O)O` (configuration not stated), for which the molecule was classed as inactive in assay [1], in assay [2], in assay [3], in [4], in assay [5] and in assay [6]. The call in assay [7] and in [8] was inactive.

Consider `CC1(CO)CN(c2ccccc2)NC1=O` (configuration not stated), for which the molecule was classed as inactive in assay [1], in [2], in assay [3], in assay [4], in assay [6] and in assay [7]. Besides, the call in assay [8] was inactive. Also, the AC50 (in general, the concentration giving half of the maximal activity seen) in assay [5] is 9.8 µM (active).

In the case of `O=C1O[C@@H]2[C@@H](O)[C@H](O)O[C@@H]2[C@H]1O`, the outcome in assay [1], in [2], in [3], in assay [4], in assay [5] and in [6] was inactive. Moreover, the outcome in assay [7] and in assay [8] was inactive.

As for `OC1OC[C@@H](O)[C@H](O)[C@H]1O` (some centres not stated), the molecule was classed as inactive in assay [1], in assay [2], in assay [3], in assay [4], in assay [5] and in assay [7]. Also, the outcome in assay [8] was inactive.

Take `CC(=O)C(=O)O`: the result in [1], in assay [2], in [3], in assay [4], in assay [5] and in [6] was inactive. For the same molecule, the call in [7] and in assay [8] was inactive.
